# Laboratory results as given in PubChem BioAssay (NCI).
# This is part of a sample that, as a whole, favours compounds with a hit. Of some 83,000 tested, about 20% had one in any assay.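 For each line, cells grew in 96-well plates with the test compound present at a single concentration for 48 hours.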 Unmarked numbers belong to inactive results. Active and inactive are the calls of the source. How the source made its calls: active means growth percent below 10; inactive means the rest.
# Legend:
# Experiment in all cases: NCI-60 one-dose screen, 48 h (100 = growth as untreated, 0 = no growth, -100 = all killed)
# Settings in all cases: 10 µM unless noted
# HCT-15 colon = system: HCT-15 colon
# HT29 colon = system: HT29 colon
# SNB-75 CNS = system: SNB-75 CNS
# SNB-19 CNS = system: SNB-19 CNS
# U251 CNS = system: U251 CNS
# PC-3 prostate = system: PC-3 prostate
# SK-MEL-5 melanoma = system: SK-MEL-5 melanoma
# UACC-62 melanoma = system: UACC-62 melanoma
# LOX IMVI melanoma = system: LOX IMVI melanoma
# SK-MEL-28 melanoma = system: SK-MEL-28 melanoma
# SK-MEL-2 melanoma = system: SK-MEL-2 melanoma
# EKVX NSCLC = system: EKVX NSCLC
# SN12C renal = system: SN12C renal
# UO-31 renal = system: UO-31 renal
# TK-10 renal = system: TK-10 renal
# ACHN renal = system: ACHN renal
# CAKI-1 renal = system: CAKI-1 renal
# A498 renal = system: A498 renal
# CCRF-CEM leukemia = system: CCRF-CEM leukemia
# MOLT-4 leukemia = system: MOLT-4 leukemia
SMILES,growth (HCT-15 colon),growth (HT29 colon),growth (SNB-75 CNS) [%],growth (SNB-19 CNS) [%],growth (U251 CNS),growth (PC-3 prostate),growth (SK-MEL-5 melanoma),growth (UACC-62 melanoma) [%],growth (LOX IMVI melanoma),growth (SK-MEL-28 melanoma) [%],growth (SK-MEL-2 melanoma),growth (EKVX NSCLC) [%],growth (SN12C renal) [%],growth (UO-31 renal),growth (TK-10 renal) [%],growth (ACHN renal) [%],growth (CAKI-1 renal) [%],growth (A498 renal),growth (CCRF-CEM leukemia),growth (MOLT-4 leukemia) [%]
N/C(=N\C(N)=N\c1nc2ccccc2s1)c1ccc(C(F)(F)F)cc1,28.8%,105%,97.2,90.3,41.9%,8.57% (active),89%,97.8,18.3%,94.8,108%,54.8,36.5,-19.1% (active),102,27.8,80.2,70.9%,54.7%,68.6
c1cn2c(ccc3nc(-c4cn[nH]c4)c4c(c32)CCCC4)n1,35.1%,62.4%,40.5,75.5,56.1%,48.3%,87.6%,33.5,79%,66,-5.11% (active),90.2,59.2,23%,30.8,26.4,16.5,-4.01% (active),81.2%,83.4
Cc1ccc(NC(=S)NNC(=S)Nc2ccc(C)cc2)cc1,96.7%,105%,96.1,98.5,106%,101%,102%,98.6,115%,105,109%,94.5,98.1,89.9%,109,105,102,84.1%,95.6%,97.5
Cc1cccc2c3c(sc12)C(c1ccc(F)cc1)C(C#N)=C(/N=C/c1ccc(Cl)cc1)O3 (stereo not given),3.92% (active),-28.5% (active),29.5,26.4,4.91% (active),13.6%,5.84% (active),18,9.59% (active),62.2,-5.29% (active),47.8,25.5,34.6%,106,25.7,33.9,-20.2% (active),13.5%,15.2
Cn1cc(-c2cc(N)n3nc(-c4cn(C)c5ccccc45)cc3n2)c2ccccc21,32%,50.6%,112,112,72.4%,88.8%,92.7%,92.9,65.1%,95.1,119%,96,88.6,85.9%,99.3,94.8,94.6,77.8%,24.9%,49.8
COc1ccc2c(c1)c(-c1cc(N)n3nc(-c4cn(C)c5ccc(OC)cc45)cc3n1)cn2C,29.8%,75.6%,98.2,107,-30.9% (active),88.7%,102%,100,105%,113,133%,107,92.4,93.3%,121,103,96.7,88.8%,-8.54% (active),56.1
N#Cc1c(-c2cccs2)cc(-c2cnccn2)nc1SCC(=O)Nc1ccc(Br)cc1,82.9%,90.9%,50.6,69.4,83%,86.9%,91.1%,78.9,53.3%,89.7,106%,57.6,87.7,58.4%,83,64.5,64.4,6.18% (active),83.4%,89.5
CCNC(=O)N1CCc2cc(OC)c(OCCc3ccc(OC)nc3)cc2C1c1ccc(OC)cc1C (stereo not given),14%,5.66% (active),25.9,34.5,26.2%,37.8%,23.6%,22.7,7.09% (active),43.9,30.1%,61.8,44.8,40.3%,59.9,32.2,33.7,14.1%,39.3%,25.8
